Measured values: PubChem BioAssay (EPA / NIEHS)
Several values for one entry are separate records, joined by “and”; a condition that tells them apart may be missing. Equal entries are not always repeated. Records with an inconclusive call do not appear. Activity calls are given as the source filed them. How the source made its calls, unless noted: active means hit-call score of the fitted dose curve at least 0.9, where 1 is the maximum; inconclusive means response in the unintended direction; inactive means score below 0.9.

Columns and labels:
[1] = CCTE_Deisenroth_5AR_NBTE_donor: CCTE's 5alpha-reductase NanoBRET Target Engagement Assay […], Deisenroth Lab (AID 2284319; active means hit-call score of the fitted dose curve at least 0.9, where 1 is the maximum; inactive means score below 0.9); conditions: actives raise or lower the signal
Summary of the method: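 HEK293T cells transiently expressing SRD5A2-NanoLuc, exposed 5 h to chemicals (8 points, 10 nM - 29.9 uM), with testosterone tracer for the final 2 h. Donor luminescence at 460 nm read after Nano-Glo substrate plus extracellular NanoLuc inhibitor; bidirectional fit versus DMSO.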

[2] = CCTE_Deisenroth_5AR_NBTE_acceptor: CCTE's 5alpha-reductase NanoBRET Target Engagement Assay - Autofluorescence Screen, Deisenroth Lab (AID 2284321; active means hit-call score of the fitted dose curve at least 0.9, where 1 is the maximum; inactive means score below 0.9;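 further: compound fluorescence in the acceptor channel under 460 nm excitation flags autofluorescence artifacts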); conditions: actives raise or lower the signal
Summary of the method: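 Acceptor-channel fluorescence flags artifacts, with excitation fixed at 460 nm. Nominal 100 uM chemical samples were read in triplicate runs, and signal changes were fitted in both directions relative to DMSO.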

SRD5A2 (gene 6716) = assay: CCTE_Deisenroth_5AR_NBTE_ratio: CCTE's 5alpha-reductase NanoBRET Target Engagement Assay - Ratio, Deisenroth Lab (AID 2284322; active means hit-call score of the fitted dose curve at least 0.9, where 1 is the maximum; inactive means score below 0.9); conditions: actives raise or lower the signal
Summary of the method: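 Reverse-transfect HEK293T with pNLF1-C-SRD5A2, express 20 h. Pre-incubate cells with chemical 3 h (8-point series, 10 nM - 29.9 uM, duplicate). Add testosterone tracer, 2 h more. Add substrate/inhibitor, read donor and acceptor emission.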

[3] = IUF_NPC4_neurite_area_120hr: Leibniz Research Institute for Environmental Medicine (IUF) 120-hour Neuronal Morphology Assay for Neurite Area (NPC4) (AID 2284305)
Summary of the method: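 Human fetal cortex-derived neural progenitor spheres (0.3 mm, GW 16-19) plated on poly-D-lysine/laminin in N2 differentiation medium and exposed from day 0 for 120 h across 7 concentrations plus solvent control. Neurite area is mean pixel area per TUBB3-positive neuron via skeletonization, analysed relative to DMSO.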

[4] = IUF_NPC2-5_cytotoxicity_72hr: Cytotoxicity Assessment at 72 hours in the Leibniz Research Institute for Environmental Medicine (IUF) Neural Progenitor Cell Migration and Differentiation Assay for Cytotoxicity (NPC2-5) (AID 2284306);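 further: LDH release into supernatant measured by resorufin fluorescence marking membrane damage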
Summary of the method: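 Human fetal (GW 16-19) neural progenitor spheres, 0.3 mm, plated on poly-D-lysine/laminin in N2 differentiation medium and exposed from day 0 to 7 concentrations plus solvent control (DMSO ≤0.1%). LDH-dependent resazurin-to-resorufin fluorescence in supernatant at 72 h.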

[5] = IUF_NPC2-5_cytotoxicity_120hr: Cytotoxicity Assessment at 120 hours in the Leibniz Research Institute for Environmental Medicine (IUF) Neural Progenitor Cell Migration and Differentiation Assay (NPC2-5) (AID 2284307);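 on AC50: LDH released into supernatant as membrane damage marker via resorufin fluorescence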
Summary of the method: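 Membrane-integrity loss measured as LDH activity in medium supernatant via resazurin-to-resorufin fluorescence after 120 h exposure. hNPC spheres from GW 16-19 fetal cortex differentiated on poly-D-lysine/laminin, 37C, medium half-refreshed day 3; seven concentrations, DMSO max 0.1%.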

[6] = IUF_NPC2-5_cell_number_120hr: Cell Number Assessment at 120 hours in the Leibniz Research Institute for Environmental Medicine (IUF) Neural Progenitor Cell Migration and Differentiation Assay (NPC2-5) (AID 2284308; active means hit-call score of the fitted dose curve at least 0.9, where 1 is the maximum; inactive means score below 0.9;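 further: count of Hoechst-stained nuclei in migration zone around plated human neural progenitor spheres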)
Summary of the method: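 Counting of all Hoechst-stained nuclei in the migration area at 120 h, versus DMSO control. Primary hNPC spheres differentiated on poly-D-lysine/laminin in N2 medium at 37C, dosed from day 0 (7 concentrations, DMSO ≤0.1%), half-refed day 3.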

[7] = IUF_NPC2-5_viability_120hr: Viability Assessment at 120 hours in the Leibniz Research Institute for Environmental Medicine (IUF) Neural Progenitor Cell Migration and Differentiation Assay (NPC2-5) (AID 2284312; active means hit-call score of the fitted dose curve at least 0.9, where 1 is the maximum; inactive means score below 0.9)
Summary of the method: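 Human fetal (GW 16-19) neural progenitor spheres of 0.3 mm were plated on poly-D-lysine/laminin in N2 differentiation medium and exposed from day 0 for 120 h, with half-medium refresh at day 3. Viability was read as alamar blue resazurin-to-resorufin fluorescence against DMSO.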

[8] = CCTE_Mundy_HCI_iCellGluta_NOG_NeuriteLength: CCTE's Neurite Outgrowth Assay in iCellGluta cells for Neurite Length, Mundy Lab (AID 2284318)
Summary of the method: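 Automated high-content imaging of betaIII-tubulin (Alexa Fluor-488) and Hoechst-stained cells gave neurite length, normalized to the DMSO baseline.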

[9] = TAMU_PeakParms_SingleDonor1434_Asystole: Texas A&M University (TAMU) 1.5-hr Human Induced Pluripotent Stem Cell (iPSC)-derived Cardiomyocytes Calcium (Ca+2) Flux Assay for Cardiotoxicity: Asystole (quiescence of beating) (AID 2284328)
Summary of the method: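 Human iPSC-derived cardiomyocytes (donor 1434) were exposed to 0.2, 1, 10 and 100 uM compound in 0.5% DMSO for 90 min at 37C. Ca2+-dye fluorescence gave average peak frequency; POD is EC95, a 95% beat-rate drop versus DMSO.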

[10] = IUF_NPC5_oligodendrocyte_differentiation_120hr: Leibniz Research Institute for Environmental Medicine (IUF) 120-hour Oligodendrocyte Differentiation Assay (NPC5) (AID 2284304);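 further: primary human fetal neural progenitor spheres plated to migrate and differentiate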
Summary of the method: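 Oligodendrocyte differentiation scored as O4-positive cells, found by CNN image analysis, as percent of Hoechst-stained nuclei in the migration area. Scoring followed 5 days of exposure of plated hNPC neurospheres differentiating in DMEM/F12 N2 medium at 37C, with compound refreshed at day 3.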

[11] = VALA_TUBHUV_Agonist_CellCount: Viability Assessment in the VALA Sciences human Umbilical Vein Endothelial Tubule Formation (TUBHUV) Agonism Assay (AID 2284309)
Summary of the method: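 HUVEC co-cultured 1:3 with HDF for 3 days in 10 ng/ml VEGF, then compounds added in VEGF medium for a further 3 days (72 h). Nuclear-stain/CD31 imaging cell count. Positive-direction fit versus 0.1% DMSO vehicle.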

[12] = VALA_TUBHUV_Antagonist_CellCount: Viability Assessment in the VALA Sciences human Umbilical Vein Endothelial Tubule Formation (TUBHUV) Antagonism Assay (AID 2284310)
Summary of the method: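 HUVEC co-cultured with HDF (1:3) 3 days in 10 ng/ml VEGF, then 3 days with compounds in VEGF medium. Fixed, nuclear stain and CD31 immunofluorescence, imaged; cell counts fitted versus 0.1% DMSO, loss of signal read as lower viability.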

[13] = VALA_MIGHUV2_CellCount: Viability Assessment in the VALA Sciences human Umbilical Vein Endothelial Cell Migration (MIGHUV) Assay, Area of Scratch Wound after Recovery (AID 2284314)
Summary of the method: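 Scratch-wounded HUVEC monolayers received test chemical within 30 min, 6-point concentration response in triplicate, 0.1 % DMSO vehicle. After 24 h wound recovery, fixed cells were Hoechst-stained and nuclei imaged; loss of signal versus DMSO indicates reduced viability.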

[14] = VALA_TUBHUV_Antagonist_TubuleLength: VALA Sciences human Umbilical Vein Endothelial Tubule Formation (TUBHUV) Antagonism Assay (AID 2284325)
Summary of the method: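 HUVEC–HDF co-culture (1:3) pre-grown 3 days with 10 ng/ml VEGF, then 3 days with compound plus VEGF. Fixed, nuclear and CD31 stained; total tubule length by imaging versus 0.1% DMSO; suramin 100 uM positive control.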

IYD (gene 389434) = assay: CCTE_GLTED_hIYD: CCTE's human Iodotyrosine Deiodinase (xIYD) Inhibition Assay, Great Lakes Toxicology and Ecology Division (GLTED) Lab (AID 2284317);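 further: cell-free human IYD enzyme made in baculovirus insect cells; iodide freed from monoiodotyrosine measured by cerium arsenite color change at 420 nm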
Summary of the method: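 Human IYD expressed in a baculovirus-insect cell system was incubated 3 h with monoiodotyrosine and test chemical. Released iodide, separated on Dowex columns, was quantified by the Sandell-Kolthoff reaction at 420 nm; plates were normalized to MNT and DMSO/NaOH controls.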

C[Si](Cn1cncn1)(c1ccc(F)cc1)c1ccc(F)cc1
outcome [1]: inactive | outcome [2]: inactive | outcome (SRD5A2 (gene 6716)): inactive

CCC(CC)Nc1c([N+](=O)[O-])cc(C)c(C)c1[N+](=O)[O-]
outcome [1]: inactive | outcome [2]: inactive | outcome (SRD5A2 (gene 6716)): inactive

C=C(C)[C@H]1Cc2c(ccc3c2O[C@@H]2COc4cc(OC)c(OC)cc4[C@@H]2C3=O)O1
AC50 [3]: 220 nM (active) and 15.5 nM (active) | outcome [4]: inactive | outcome [5]: inactive | AC50 [6]: 0.00141 µM (active) | AC50 [7]: 267 nM (active) and 1.57 nM (active) | AC50 [8]: 0.121 µM (active) | outcome [1]: inactive | outcome [2]: inactive | AC50 (SRD5A2 (gene 6716)): 30.6 µM (active) | AC50 [9]: 0.01 µM (active)

CCOP(=S)(OCC)Oc1ccc([N+](=O)[O-])cc1
outcome [8]: inactive | outcome [9]: inactive

COP(=O)(OC)OC(Br)C(Cl)(Cl)Br (stereo unspecified)
AC50 [3]: 27 µM (active) | outcome [4]: inactive | AC50 [5]: 70.1 µM (active) | AC50 [6]: 25.7 µM (active) | outcome [7]: inactive | AC50 [8]: 13.5 µM (active) | outcome [1]: inactive | outcome [2]: inactive | outcome (SRD5A2 (gene 6716)): inactive

COP(=O)(NC(C)=O)SC (stereo unspecified)
outcome [10]: inactive | outcome [3]: inactive | outcome [4]: inactive | outcome [5]: inactive | outcome [6]: inactive | outcome [7]: inactive

CCOC(=O)CC(SP(=O)(OC)OC)C(=O)OCC (stereo unspecified)
outcome [10]: inactive | outcome [3]: inactive | outcome [4]: inactive | outcome [5]: inactive | outcome [6]: inactive | outcome [7]: inactive

CC[C@H](C)[C@H]1O[C@]2(C=C[C@@H]1C)C[C@@H]1C[C@@H](C/C=C(\C)[C@@H](O[C@H]3C[C@H](OC)[C@@H](O[C@H]4C[C@H](OC)[C@@H](NC)[C@H](C)O4)[C@H](C)O3)[C@@H](C)/C=C/C=C3\CO[C@@H]4[C@H](O)C(C)=C[C@@H](C(=O)O1)[C@]34O)O2
AC50 [10]: 305 nM (active) and 96.9 nM (active) | AC50 [3]: 1.04 µM (active) and 5.11 µM (active) | AC50 [4]: 1.88 µM (active) and 4.62 µM (active) | AC50 [5]: 1.05 µM (active) and 1.48 µM (active) | AC50 [6]: 836 nM (active) and 2 µM (active) | AC50 [7]: 1.14 µM (active) and 2.1 µM (active) | AC50 [8]: 0.811 µM (active) | AC50 [1]: 14.2 µM (active) | AC50 [2]: 10 µM (active) | AC50 (SRD5A2 (gene 6716)): 16.6 µM (active)

CCOP(=S)(OCC)OC(Cl)C(Cl)(Cl)Cl (stereo unspecified)
outcome [10]: inactive | outcome [3]: inactive | outcome [4]: inactive | outcome [5]: inactive | outcome [6]: inactive | outcome [7]: inactive | outcome [8]: inactive

O=[N+]([O-])c1cc(C(F)(F)F)c(Cl)c([N+](=O)[O-])c1Nc1ncc(C(F)(F)F)cc1Cl
AC50 [10]: 1.3 µM (active) | AC50 [3]: 1.13 µM (active) | AC50 [4]: 3.71 µM (active) | AC50 [5]: 1.08 µM (active) | AC50 [6]: 1.1 µM (active) | outcome [11]: inactive | outcome [12]: inactive | AC50 [7]: 1.4 µM (active) | outcome [13]: inactive | AC50 [8]: 0.714 µM (active) | outcome [14]: inactive

CN1COCN(Cc2cnc(Cl)s2)C1=N[N+](=O)[O-]
outcome [10]: inactive | outcome [3]: inactive | outcome [4]: inactive | outcome [5]: inactive | outcome [6]: inactive | outcome [7]: inactive | outcome [8]: inactive

CC(C)N(C(=O)SCC(Cl)=C(Cl)Cl)C(C)C
outcome [10]: inactive | outcome [4]: inactive | outcome [5]: inactive | outcome [6]: inactive | outcome [7]: inactive | AC50 [8]: 20.2 µM (active) | outcome [1]: inactive | outcome [2]: inactive | outcome (SRD5A2 (gene 6716)): inactive

COP(=O)(OC)C(O)C(Cl)(Cl)Cl (stereo unspecified)
AC50 [3]: 5.08 µM (active) | outcome [4]: inactive | outcome [5]: inactive | outcome [6]: inactive | outcome [7]: inactive

CC(C)[C@H](C(=O)O[C@H](C#N)c1cccc(Oc2ccccc2)c1)c1ccc(Cl)cc1
outcome (IYD (gene 389434)): inactive

CCCSP(=O)(OCC)SCCC
outcome [10]: inactive | outcome [3]: inactive | outcome [4]: inactive | outcome [5]: inactive | outcome [6]: inactive | outcome [7]: inactive | outcome [8]: inactive

CCOP(=S)(OCC)SCCSCC
outcome [3]: inactive | outcome [4]: inactive | outcome [5]: inactive | outcome [6]: inactive | outcome [7]: inactive
